# JMJD2A Tudor = qHTS Assay for Inhibitors of JMJD2A-Tudor Domain; AlphaScreen JMJD2A-Tudor / H3K4me3 peptide binding; Potency, µM (titrated, usually from 114 µM), for the others: at the highest dose activity change, negative = inhibition, most hits filed as inhibitors; 390,000 compounds, 4.4% hits; Lysine-specific demethylase 4A (Homo sapiens), O75164; note: potency is the fitted concentration of half-maximal effect; % is set by controls: 0 for no effect and ±100 for the full control effect; nearly all actives have a fitted effect of over 50% in size
# PI5P4K alpha inh = qHTS for Inhibitors of phosphatidylinositol 5-phosphate 4-kinase (PI5P4K); Phosphatidylinositol 5-phosphate 4-kinase type-2 alpha (Homo sapiens), P48426; PI5P4Kalpha enzyme, ADP-Glo luminescence, 60 min; hits give low values; max response, %; 330,000 compounds, 1.2% hits; active = max response of -50% or lower; inconclusive = between -30% and -50%; inactive = -30% or higher; note: value at the top dose of about 77 µM; % is set by controls: 0 for no effect and ±100 for the full control effect
#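 Human PI5P4Kalpha with substrate in 0.038 M HEPES pH 7.4, 0.28 mM EGTA, 0.1% CHAPS, 5% DMSO; reaction started with 5 microM ATP (final), 60 min at room temperature. ADP formed read by ADP-Glo luminescence.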
# HP1b binding inh = HTS for Inhibitors of HP1-beta Chromodomain Interactions with Methylated Histone Tails; Chromobox protein homolog 1 (Homo sapiens), P83916; AlphaScreen HP1-beta / biotin-H3K9me3 peptide binding; Potency, µM (titrated, usually from 114 µM), inactives show at the highest dose activity change, negative = inhibition, usual class: inhibitors; 390,000 compounds, 0.56% hits; AID 540317, 2011; note: potency is the fitted concentration of half-maximal effect; nearly all actives have a fitted effect of over 70% in size
# Target sequence (P83916 whole entry, looked up): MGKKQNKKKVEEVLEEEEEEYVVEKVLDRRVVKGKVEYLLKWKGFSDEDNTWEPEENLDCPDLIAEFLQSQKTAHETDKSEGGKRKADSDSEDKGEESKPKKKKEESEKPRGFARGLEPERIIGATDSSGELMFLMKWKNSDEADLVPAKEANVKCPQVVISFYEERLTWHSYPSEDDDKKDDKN
#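 HP1-beta protein (50 nM final) preincubated 30 min at room temperature with biotinylated H3(1-18)K9me3 peptide (50 nM) in PBS pH 7.4, 0.01% Tween-20, then compound added for 30 min. AlphaScreen streptavidin donor/nickel chelate acceptor beads (10 ug/mL final), 30 min dark, luminescence read.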
# BAZ2B inh = qHTS Assay for Inhibitors of BAZ2B | AlphaScreen BAZ2B-H3K14Ac peptide displacement | 360,000 compounds, 4.4% hits | Potency, µM (titrated, usually from 114 µM), without a hit: at the highest dose activity change, negative = inhibition, hits mostly inhibitors | Bromodomain adjacent to zinc finger domain protein 2B (Homo sapiens), Q9UIF8; note: potency is the fitted concentration of half-maximal effect; % is set by controls: 0 for no effect and ±100 for the full control effect; nearly all actives have a fitted effect of over 60% in size
#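 AlphaScreen displacement of biotin-H3(5-23)K14Ac peptide (50 nM final) from BAZ2B (50 nM final) in PBS pH 7.4, 0.01% Tween-20; complex preformed 30 min RT, then compounds (top 110 uM) 30 min RT, beads 20 min dark.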
# PLK1 PBD inh = qHTS for Inhibitors of PLK1-PDB (polo-like kinase 1 - polo-box domain): Primary Screen; Potency, µM, without a hit: max response, negative = inhibition, hits mostly inhibitors; 360,000 compounds, 2.8% hits; Serine/threonine-protein kinase PLK1 (Homo sapiens), P53350; Plk1 PBD binding of FITC phosphopeptide, fluorescence polarization; note: potency is the fitted concentration of half-maximal effect; series mostly up to about 57 µM; % is set by controls: 0 for no effect and ±100 for the full control effect; nearly all actives have a fitted effect of over 65% in size
# Target sequence (P53350 whole entry, looked up, the tested form may be a part): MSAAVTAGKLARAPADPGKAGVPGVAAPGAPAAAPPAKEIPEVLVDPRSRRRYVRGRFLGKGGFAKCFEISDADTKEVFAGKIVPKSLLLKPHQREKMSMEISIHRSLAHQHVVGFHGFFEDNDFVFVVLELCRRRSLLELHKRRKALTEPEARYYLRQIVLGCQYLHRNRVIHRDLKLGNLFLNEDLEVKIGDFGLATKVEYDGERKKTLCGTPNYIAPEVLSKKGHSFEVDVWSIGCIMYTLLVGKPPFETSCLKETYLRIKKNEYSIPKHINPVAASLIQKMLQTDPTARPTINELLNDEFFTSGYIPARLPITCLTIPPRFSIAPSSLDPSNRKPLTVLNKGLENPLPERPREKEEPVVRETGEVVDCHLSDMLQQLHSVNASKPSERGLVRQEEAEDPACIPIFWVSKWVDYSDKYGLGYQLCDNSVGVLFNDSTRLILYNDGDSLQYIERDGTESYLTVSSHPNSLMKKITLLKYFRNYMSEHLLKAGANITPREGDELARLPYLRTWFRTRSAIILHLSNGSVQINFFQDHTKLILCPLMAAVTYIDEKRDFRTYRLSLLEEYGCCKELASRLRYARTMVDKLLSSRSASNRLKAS
# G9a inh = qHTS Assay for Inhibitors of Histone Lysine Methyltransferase G9a. AID 504332, 2011. Potency, µM (series often up to 102 µM), inactives show top-dose activity, negative = inhibition, actives largely listed as inhibitors. Histone-lysine N-methyltransferase EHMT2 (Homo sapiens), Q96KQ7. G9a H3K9 monomethylation, AlphaScreen, 2 h. 350,000 compounds, 8.8% hits; note: potency is the fitted concentration of half-maximal effect; % is set by controls: 0 for no effect and ±100 for the full control effect; nearly all actives have a fitted effect of over 75% in size
#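 Readings reflect AlphaScreen signal from monomethyl-H3K9 antibody detection. HMT at 20 nM; substrate b-H3K9 500 nM; cofactor SAM 20 uM; 2 h RT reaction; compounds tested as titrations in qHTS with 15 min preincubation.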
# Starred values were filed as active, the others as inactive; ? = inconclusive; / = no result given; [ ] = dose if it differs, or a comment. A selection: hits, their analogues and other compounds. The true share with any hit is near 12%. Unless noted, calls come from the whole dose curve; as a rule, active = well fitted curve in the direction sought with a large enough effect; inconclusive = small, poorly fitted or top-dose-only effect, or another doubt; inactive = no such curve, though single readings can be large; an effect the other way counts as inactive or inconclusive.
SMILES,JMJD2A Tudor,PI5P4K alpha inh,HP1b binding inh,BAZ2B inh,PLK1 PBD inh,G9a inh
Cc1nc2ccc(C(=O)O)cc2c2c1CC(C)S2 (stereo not drawn),?,-7.2,-33.1%,70.8µM*,?,?
O=C(CCCCCBr)N1CCC(CC2CC(c3cccc(Br)c3)=NO2)(C(=O)NCC2CCCCC2)CC1 (stereo not drawn),?,7.4,12.8%,-24.8%[57.1 µM],-5.3%,50.1µM*
CC(/C=C1\SC(=S)N(NC(=O)c2cccc(O)c2)C1=O)=C\c1ccccc1,22.4µM*,-13.8,?,11.2µM*,-8.0%,8.91µM*
O=C(O)c1ccc(NC(=S)NC(=O)c2cccc(COc3ccccc3)c2)cc1,-24.0%,-55.3*,-0.9%,-37.8%,?,28.2µM*
CC1(C)C2CCC(C2)C1(C)NC(=O)CN1CCCC1 (stereo not drawn),28.2µM*,8.0,-34.7%,?,-18.8%,5.01µM*
CCOC(=O)C1(CCOC)CCCCC1=O (stereo not drawn),/,10.6,/,/,-8.1%,/
O=C(C[C@H]1C[C@H](C(=O)N2CCOCC2)[C@@]2(CCC3CCCC3)c3[nH]c4cc(-c5ccco5)ccc4c3CCN2C1=O)NCCN1CCOCC1,-26.1%,-6.0,?,/,-3.2%,/
Cn1c(CNC(=O)c2ccccc2)nnc1SCC(=O)Nc1nccs1,11.2µM*,?,-11.7%,-12.0%,3.36µM*,-0.5%
COc1ccc(CNC(=O)CCc2c(C)nn(-c3ccc(N4CCCC4)nn3)c2C)c(OC)c1,-15.0%,/,29.2%,-35.6%,/,7.5%[59 µM]
COc1ccc2[nH]c3c(=O)n(CCCC(=O)NC4CCC(C)CC4)c(=S)[nH]c3c2c1 (stereo not drawn),-13.2%,-1.4,22.7%,-8.4%,-3.1%,/
Cc1cccc(N2CCN(C(=O)CCS(=O)(=O)c3ccc4c(c3)oc(=O)n4C)CC2)c1C,-21.4%,-9.4,15.4%,-17.5%,-10.7%,-2.5%[0.0925 µM]
O=C1/C(=C/c2cccnc2)SC(=S)N1c1ccccc1,-3.6%,-1.0,27.9%,7.8%,-3.5%,?
CC(C)OCCCN1CN(S(=O)(=O)c2ccccc2)c2nc3ccccc3nc21,-6.4%,-6.2,45.3%,?,-2.3%,31.6µM*
CCCc1cc(=O)oc2cc(C)cc(OCC(=O)N3CCC(C(=O)O)CC3)c12,-5.4%,0.9,58.1%,-32.9%,1.7%,23.3%[12.7 µM]
CN(C)CCn1c(=S)[nH]c2ccccc2c1=O,50.1µM*,2.2,?,-1.1%,0.5%,?
CN(C)C(=S)c1ccccc1,?,-19.4,?,-10.9%,21.2µM*,10µM*
CCC(=O)N1c2ccccc2CC1C(=O)NCCc1cc(OC)c(OC)c(OC)c1 (stereo not drawn),-15.6%,/,29.7%,-21.3%,/,1.0%[59 µM]
COc1ccc(OC)c(Nc2sc(C(=O)c3ccccc3)c(N)c2S(=O)(=O)c2ccccc2)c1,-24.2%,/,12.9%,-5.1%,/,10.4%[59 µM]
Cc1cccc(C(O)c2ncc(-c3ccccc3)[nH]2)c1C (stereo not drawn),/,0.2,/,/,-5.8%,/
O=C(c1ccco1)N(Cc1ccc(Cl)cc1)Cc1ccco1,-4.9%,8.5,32.0%,?,-0.1%,31.6µM*
COc1ccc(NCC(=O)n2c(C)c(C)c3ccccc32)cc1,-32.8%,0.6,10.4%,-9.3%,3.9%,10µM*
COc1ccc(Br)cc1C1Sc2ccccc2NC2=C1C(=O)c1ccccc12 (stereo not drawn),-8.3%,/,18.3%,/,/,-5.7%[59 µM]
Cc1ccc2c(c1)c(=O)c1c3n2CCN(C(=O)CCl)C3CC1 (stereo not drawn),?,-21.6,-8.6%,39.8µM*,?,11.2µM*
Cc1cc(C)nc(NN2C(=O)/C(=C/c3ccc(O)cc3)SC2=S)n1,?,/,-2.0%,?,71.0%,28.2µM*
COCCN1CN(S(=O)(=O)c2cccc(Cl)c2)c2nc3ccccc3nc21,-34.5%,0.5,-6.6%,-33.2%,-25.2%,44.7µM*
SMILES,JMJD2A Tudor,PI5P4K alpha inh,HP1b binding inh,BAZ2B inh,PLK1 PBD inh,G9a inh
COc1cccc(CNc2ccc3c(c2)nc(C)n3C)c1OC,-18.3%,-6.4,24.7%,-25.5%,-7.8%,35.5µM*
CCOc1cc(C=C2C(=O)c3ccccc3C2=O)ccc1OCC(=O)Nc1ccc(C)cc1,-4.2%,-4.9,4.2%,-6.7%,?,-48.3%
CCOc1ccccc1CNC(=O)C1CCN(Cc2cc3ccccc3n2Cc2ccccc2)CC1,-8.0%,/,17.8%,-15.6%,/,3.0%[59 µM]
Cc1ccc(Cl)cc1NC(=O)CN(C)S(=O)(=O)c1ccc2c(c1)n(C)c(=O)c(=O)n2C,5.0%,/,33.0%,-10.9%,/,-1.2%[59 µM]
Cc1c(C(=O)O)sc2nc(CSc3nnc(-c4ccc(F)cc4)n3C)[nH]c(=O)c12,?,?,3.3%,?,-18.4%,35.5µM*
COc1cc(OC)c2c(c1C(CCN1CCN(c3ccccc3)CC1)c1ccc(N(C)C)cc1)OC(=O)CC2c1ccc(N(C)C)cc1 (stereo not drawn),12.6µM*,/,?,/,/,/
COc1cc(/C=C/C(=O)Nc2ccc(OC)c(S(=O)(=O)N3CCOCC3)c2)ccc1OC(F)F,-21.8%,-0.8,19.1%,/,2.4%,/
CCc1cc2ccc(C)cc2nc1SCC(=O)N1CCN(C(=O)c2ccco2)CC1,89.1µM*,-27.4,?,?,23.8µM*,?
COCCNC(=O)Cn1cc(C(=S)N2CCCCC2)c2ccccc21,-18.5%,3.8,27.6%,?,-15.7%,/
CC1Sc2ccc(S(=O)(=O)CCC(=O)Nc3ccccc3Cl)cc2NC1=O (stereo not drawn),-20.9%,-4.9,11.1%,-22.9%,26.7µM*,12.9%
O=[N+]([O-])c1cccc(-n2cccc2/C=N/Nc2nc(N3CCCCC3)nc(N3CCCCC3)n2)c1,?,0.7,?,/,-5.1%,31.6µM*
Cc1nc(N)nc(N(C)c2ccccc2)c1Br,-7.6%,4.0,15.7%[57 µM],/,1.0%,/
COc1ccc(S(=O)(=O)Nc2ccc(C)c(C)c2)cc1,-20.4%,/,/,/,/,/
CCc1ccccc1N1CC23C=CC(O2)C(C(=O)O)C3C1=O (stereo not drawn),22.4µM*,-15.5,10.5%,-4.9%,26.7µM*,-22.8%[59 µM]
COc1ccc(N)cc1S(=O)(=O)Nc1ccccc1Cl,-16.9%,-2.2,-10.5%,-32.4%,-8.7%,/
Cc1cc(C)nc(NC(=S)Nc2ccc(F)cc2F)c1,4.7%,4.4,33.5%,-19.4%,-13.3%,-23.3%
CCCCCCNc1c([N+](=O)[O-])cc(C)cc1[N+](=O)[O-],12.6µM*,-6.7,8.91µM*,/,?,/
CC(C)(C)c1ccc(OCCn2cc(C(=O)c3ccco3)c3ccccc32)cc1,-20.6%,/,17.2%,-38.6%,/,-10.4%[59 µM]
O=C1C=CC(=O)N1Cc1ccncc1,-27.8%,10.5,27.9%,/,-11.8%,/
COc1cc(NC(=O)CCc2nc3cccnc3n2Cc2cccs2)cc(OC)c1OC,-20.9%,/,18.5%,?,/,-18.8%[59 µM]
Fc1c(F)c(F)c(CSc2nc3ccccc3[nH]2)c(F)c1F,-3.8%[57.1 µM],0.2,49.4%,13.8%,?,3.7%[12.7 µM]

# Screens as filed in PubChem.
